Measurements published in PubChem BioAssay (NCI).
This is part of a sample that, as a whole, favours compounds with a hit. Of some 79,000 tested, about 15% had one in any assay. Activity calls are given as the source filed them. No stated cut-off is given here; in the data, active means growth inhibition above about 70%; inactive means the rest.

What was measured:
[1] = NCI Yeast Anticancer Drug Screen. Data for the rad52 strain (AID 147);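 further: 0% = growth of vehicle-treated control cultures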; conditions: S. cerevisiae rad52 mutant growth inhibition, hits give high values
Summary of the method: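 Vehicle-treated cultures served as the reference for growth inhibition of compound-exposed yeast bearing a DNA repair mutation.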

[2] = NCI Yeast Anticancer Drug Screen. Data for the wt1 strain (AID 149);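 further: 0% = growth of vehicle-treated wt1 cultures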; conditions: S. cerevisiae wt1 strain (SPY 50644) growth inhibition, hits give high values
Summary of the method: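 wt1 yeast, compound-treated; % growth inhibition vs vehicle control.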

[3] = NCI Yeast Anticancer Drug Screen. Data for the rad50EPP+ strain (AID 151);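 further: 0% = growth of vehicle-treated control cultures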; conditions: S. cerevisiae rad50 mutant strain, hits give high values
Summary of the method: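 In this screen, rad50EPP+ yeast were exposed to compounds. Growth inhibition was scored against vehicle-treated controls.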

[4] = NCI Yeast Anticancer Drug Screen. Data for the mgt1 strain (AID 153); conditions: S. cerevisiae mgt1 mutant growth inhibition, hits give high values
Summary of the method: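 mgt1 strain exposed; growth vs vehicle control recorded as inhibition.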

[5] = NCI Yeast Anticancer Drug Screen. Data for the rad50 strain (AID 155);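 further: 0% = growth of vehicle-only cultures of the same strain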; conditions: S. cerevisiae rad50 strain growth inhibition, hits give high values
Summary of the method: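 Genetically altered yeast (DNA repair pathway); compound treatment; growth inhibition vs vehicle ctrl.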

[6] = NCI Yeast Anticancer Drug Screen. Data for the mec2-1 strain (AID 157); conditions: S. cerevisiae mec2-1 strain, hits give high values
Summary of the method: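 Vehicle-treated cultures served as reference for growth inhibition of compound-exposed mec2-1 yeast.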

[7] = NCI Yeast Anticancer Drug Screen. Data for the rad14 strain (AID 159);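 further: 0% = growth of vehicle-treated control cultures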; conditions: S. cerevisiae rad14 strain growth inhibition, hits give high values
Summary of the method: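 Test compounds were applied to a repair-deficient yeast strain. Its growth was then compared with that of cultures given vehicle alone, and inhibition was expressed relative to those controls.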

[8] = NCI Yeast Anticancer Drug Screen. Data for the sgs1 mgt1 strain (AID 161);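 further: 0% = growth of cultures given vehicle only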; conditions: S. cerevisiae sgs1 mgt1 strain, hits give high values
Summary of the method: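 Test agents were incubated with a DNA-repair-mutant yeast strain. Growth was then read and compared against vehicle-treated controls.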

[9] = NCI Yeast Anticancer Drug Screen. Data for the CLN2oe strain (AID 163);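 further: 0% = growth of vehicle-only control cultures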; conditions: S. cerevisiae CLN2oe strain, hits give high values
Summary of the method: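 Inhibition relative to vehicle-treated yeast is reported. Cells: strain with genetic alteration in cell-cycle control, grown with compound.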

[10] = NCI Yeast Anticancer Drug Screen. Data for the cln2 rad14 strain (AID 165);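 further: 0% = growth equal to vehicle treated cultures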; conditions: S. cerevisiae cln2 rad14 strain, hits give high values
Summary of the method: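 Each compound was tested on cln2 rad14 yeast. Inhibition of growth was calculated against vehicle-exposed controls.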

[11] = NCI Yeast Anticancer Drug Screen. Data for the bub3 strain (AID 167); conditions: S. cerevisiae bub3 mutant strain, hits give high values
Summary of the method: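 Yeast carrying a defined mutation is treated with each compound, and growth is compared with that of vehicle-exposed cells to give inhibition.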

[12] = NCI Yeast Anticancer Drug Screen. Data for the wt2 strain (AID 169);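 further: 0% = growth of vehicle-treated yeast cultures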; conditions: S. cerevisiae wt2 strain growth inhibition, hits give high values
Summary of the method: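 Inhibition of yeast growth was determined after compound treatment, normalised to controls receiving only vehicle.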

[13] = NCI Yeast Anticancer Drug Screen. Data for the mlh1 strain (AID 171);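 further: 0% = growth of vehicle-treated control cultures of the same strain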; conditions: S. cerevisiae mlh1 strain growth inhibition, hits give high values
Summary of the method: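 Vehicle-normalised growth inhibition of a repair- or checkpoint-altered yeast strain following compound treatment.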

[14] = NCI Yeast Anticancer Drug Screen. Data for the sgs1 strain (AID 173);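 further: 0% = growth of vehicle-only control cultures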; conditions: S. cerevisiae sgs1 mutant, hits give high values
Summary of the method: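 Screen format: yeast with repair or checkpoint alterations, compound exposure, growth read relative to vehicle.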

[15] = NCI Yeast Anticancer Drug Screen. Data for the mlh1 rad18 strain (AID 175); conditions: S. cerevisiae mlh1 rad18 strain growth inhibition, hits give high values
Summary of the method: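 Vehicle-treated cultures served as the reference for growth inhibition in a yeast strain carrying DNA damage repair alterations exposed to each compound.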

[16] = NCI Yeast Anticancer Drug Screen. Data for the rad18 strain (AID 177); conditions: S. cerevisiae rad18 mutant growth inhibition, hits give high values
Summary of the method: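 Test articles were incubated with altered yeast defective in DNA damage repair. Results are given as inhibition of growth versus vehicle.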

[17] = at 5.0 µM (retest, dose inferred, filed as 0.5)
[18] = at 50.0 µM (retest, dose inferred, filed as 5.0)

Measured: growth inhibition

CSc1nc(-c2ccccc2)nc(=[N+]2CCOCC2)s1
active: [1]; at 11.0 µM 83% | [1]; at 33.0 µM 97% | [1]; at 100.0 µM 98% | [2]; at 100.0 µM 93% | [3]; at 11.0 µM 77% | [3]; at 33.0 µM 89% | [3]; at 100.0 µM 93% | [4]; at 33.0 µM 87% | [4]; at 100.0 µM 98% | [5]; [17] 74% | [5]; at 11.0 µM 79% | [5]; at 33.0 µM 94% | [5]; [18] 74% | [5]; at 50.0 µM 88.8% | [5]; at 100.0 µM 98% | [6]; at 33.0 µM 73% | [6]; at 50.0 µM 73.5% | [6]; at 100.0 µM 98% | [7]; at 33.0 µM 78% | [7]; at 100.0 µM 99% | [8]; at 50.0 µM 86.4% | [9]; at 33.0 µM 77% | [9]; at 100.0 µM 96% | [11]; at 33.0 µM 82% | [11]; at 50.0 µM 81.6% | [11]; at 100.0 µM 96% | [12]; at 33.0 µM 81% | [12]; at 100.0 µM 97% | [13]; at 33.0 µM 76% | [13]; at 100.0 µM 98% | [14]; at 11.0 µM 72% | [14]; at 33.0 µM 94% | [14]; at 100.0 µM 98% | [15]; at 50.0 µM 82.2% | [16]; at 11.0 µM 86% | [16]; at 33.0 µM 94% | [16]; at 100.0 µM 98%
inactive: [1]; at 1.2 µM 17% | [1]; at 3.7 µM 52% | [2]; at 1.2 µM 5% | [2]; at 3.7 µM 11% | [2]; at 11.0 µM 23% | [2]; at 33.0 µM 56% | [3]; at 1.2 µM 27% | [3]; at 3.7 µM 56% | [4]; at 1.2 µM 3% | [4]; at 3.7 µM 11% | [4]; at 11.0 µM 31% | [5]; at 1.2 µM 13% | [5]; at 3.7 µM 37% | [6]; at 1.2 µM 1% | [6]; at 3.7 µM 8% | [6]; [17] 18% | [6]; at 11.0 µM 32% | [6]; [18] 18% | [7]; at 1.2 µM 4% | [7]; at 3.7 µM 9% | [7]; at 11.0 µM 25% | [8]; [17] 44% | [8]; [18] 44% | [9]; at 1.2 µM -4% | [9]; at 3.7 µM 6% | [9]; at 11.0 µM 21% | [10]; [17] 14% | [10]; [18] 14% | [10]; at 50.0 µM 64.1% | [11]; at 1.2 µM -8% | [11]; at 3.7 µM -3% | [11]; [17] 21% | [11]; at 11.0 µM 32% | [11]; [18] 21% | [12]; at 1.2 µM 6% | [12]; at 3.7 µM 15% | [12]; at 11.0 µM 37% | [13]; at 1.2 µM -1% | [13]; at 3.7 µM 10% | [13]; at 11.0 µM 35% | [14]; at 1.2 µM 10% | [14]; at 3.7 µM 31% | [15]; [17] 35% | [15]; [18] 35% | [16]; at 1.2 µM 16% | [16]; at 3.7 µM 50%

O=C(O)c1cc2c(cc1S(=O)(=O)O)C1C(C3C2C2(Cl)C(Cl)=C(Cl)C3(Cl)C2(Cl)Cl)C2(Cl)C(Cl)=C(Cl)C1(Cl)C2(Cl)Cl (stereo unspecified)
inactive: [1]; at 1.2 µM 0% | [1]; at 3.7 µM 3% | [1]; at 11.0 µM 13% | [2]; at 1.2 µM 2% | [2]; at 3.7 µM 0% | [2]; at 11.0 µM 3% | [2]; at 33.0 µM 62% | [3]; at 1.2 µM 3% | [3]; at 3.7 µM -2% | [3]; at 11.0 µM -52% | [3]; at 33.0 µM -84% | [3]; at 100.0 µM 61% | [4]; at 1.2 µM 2% | [4]; at 3.7 µM -1% | [4]; at 11.0 µM 22% | [5]; at 1.2 µM 2% | [5]; at 3.7 µM 1% | [5]; [17] 17% | [5]; at 11.0 µM 9% | [5]; at 33.0 µM 63% | [6]; at 1.2 µM -3% | [6]; at 3.7 µM -2% | [6]; [17] 20% | [6]; at 11.0 µM 0% | [7]; at 1.2 µM 0% | [7]; at 3.7 µM 3% | [7]; at 11.0 µM 24% | [8]; [17] 37% | [9]; at 1.2 µM -4% | [9]; at 3.7 µM -5% | [9]; at 11.0 µM -11% | [9]; at 33.0 µM 51% | [10]; [17] 11% | [11]; at 1.2 µM -3% | [11]; at 3.7 µM -5% | [11]; [17] 2% | [11]; at 11.0 µM -11% | [12]; at 1.2 µM 1% | [12]; at 3.7 µM 0% | [12]; at 11.0 µM 12% | [13]; at 1.2 µM -2% | [13]; at 3.7 µM -2% | [13]; at 11.0 µM 11% | [14]; at 1.2 µM -4% | [14]; at 3.7 µM -1% | [14]; at 11.0 µM 21% | [15]; [17] 67% | [16]; at 1.2 µM -1% | [16]; at 3.7 µM -1% | [16]; at 11.0 µM -8%
active: [1]; at 33.0 µM 78% | [1]; at 100.0 µM 95% | [2]; at 100.0 µM 96% | [4]; at 33.0 µM 92% | [4]; at 100.0 µM 96% | [5]; [18] 96% | [5]; at 50.0 µM 96.2% | [5]; at 100.0 µM 90% | [6]; at 33.0 µM 85% | [6]; [18] 96% | [6]; at 50.0 µM 95.4% | [6]; at 100.0 µM 96% | [7]; at 33.0 µM 84% | [7]; at 100.0 µM 96% | [8]; [18] 97% | [8]; at 50.0 µM 94.4% | [9]; at 100.0 µM 88% | [10]; [18] 97% | [10]; at 50.0 µM 93.7% | [11]; at 33.0 µM 74% | [11]; [18] 98% | [11]; at 50.0 µM 94.8% | [11]; at 100.0 µM 94% | [12]; at 33.0 µM 90% | [12]; at 100.0 µM 96% | [13]; at 33.0 µM 95% | [13]; at 100.0 µM 97% | [14]; at 33.0 µM 92% | [14]; at 100.0 µM 96% | [15]; [18] 98% | [15]; at 50.0 µM 96.3% | [16]; at 33.0 µM 82% | [16]; at 100.0 µM 95%
